Source: PubChem BioAssay (Center for Chemical Genomics, University of Michigan)
Dicer processing: human Dicer pre-microRNA cleavage inhibition. Q9UPY3. actives 6% (n = 47,000). z-score at 25 µM. cat-ELCCA pre-miR-21 Dicer processing, chemiluminescence; hits give high values; in the data active means z-score above about 3, passing the limit was not always enough;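 further: plate controls were vehicle for no effect and no enzyme for full effect; higher signal means more uncleaved substrate so more Dicer inhibition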
* = called active by the depositor. Shown is part of a subset that was picked to be rich in hits.

SMILES	Dicer processing
CCOc1cc(C(Nc2cc(C)ccn2)c2ccc3cccnc3c2O)ccc1OC (configuration not stated)	-0.73
C#CCSc1nc(C(OC)OC)cc(=O)[nH]1	0.44
Cc1sc(Nc2ccccc2)nc1-c1ccc(-c2ccccc2F)cc1	-1.2
Cc1cc(-c2nn(C)c(=O)c3ccccc23)cc(C)c1OCC(=O)NNC(=O)Nc1ccc(Cl)cc1	0.07
CCOC(=O)c1cc2ccccc2c(=O)s1	0.03
O=C(CSc1nnc(-c2ccco2)n1-c1ccccc1)c1c[nH]c2ccccc12	0.79
COc1cc2c(cc1OC)CN(C(=O)c1ccco1)CC2	5*
Clc1ccc(C(=Nc2ccccc2)c2ccccc2)cc1	0.31
O=C1C=C(NCc2ccncc2)CC(c2ccccc2)C1 (configuration not stated)	1.8
CCOC(=O)C1=C(C)NC2=C(C(=O)CCC2)C1c1cccc(Br)c1 (configuration not stated)	-0.86
CNC(=O)c1c(NC(=O)c2ccco2)sc2c1CCC(C(C)(C)C)C2 (configuration not stated)	0.51
Cc1nnc(SCC(=O)Nc2sc3c(c2C#N)CCCC3)s1	3.4*
O=C(Nc1nc2c(Br)cc(Br)cc2c(=O)s1)c1cccs1	0.71
CCOC(=O)c1c(NC(=O)c2ccco2)sc2c1CCC(C(C)(C)C)C2 (configuration not stated)	0.15
CN(C)N1C(=O)c2cccc3cccc(c23)C1=O	3
CCCCCOC(=O)C1=C(C)NC2=C(C(=O)CCC2)C1c1cc(Br)c(O)c(OC)c1 (configuration not stated)	0.25
CCCOc1ccc(C2c3c(oc4ccccc4c3=O)C(=O)N2c2nc(C)c(C)s2)cc1OCC (configuration not stated)	-0.12
O=C(CSc1nnc(-c2ccccc2)c(-c2ccccc2)n1)N1CCc2ccccc21	-0.32
CCCC12CN3CC(CCC)(CN(C1)C3c1ccc(O)cc1)C2=O (configuration not stated)	2.9
CCOC(=O)/C(C#N)=C/C=C(/c1ccc(Cl)cc1)N1CCOCC1	0.23
Cc1nc2ccccc2n1CCN1CCOCC1	-0.46
O=C1CSC(=O)N1c1ccc(Cl)cc1	-0.02
Nc1ncnc2c1nc(N/N=C/c1c(Cl)cccc1Cl)n2[C@H]1O[C@@H](CO)[C@H](O)[C@@H]1O	1.7
COc1cc(OC)cc(C(=O)Nc2nc3c(s2)CCc2cc(OC)ccc2-3)c1	0.56
COC(=O)c1c(NC(=O)COc2cccc(Cl)c2)sc2c1C(C(=O)OC)CC2 (configuration not stated)	0.36
SMILES	Dicer processing
COc1ccccc1N1CCN(c2nnc(C)c3ccccc23)CC1	-0.71
O=C(CC1Sc2ccccc2NC1=O)Nc1ccccc1Cl (configuration not stated)	2
FC(F)(F)c1cc(-c2cccc(Br)c2)nc2ncnn12	3.9*
Cc1ccc2ncnc(NC3CCCCC3)c2c1	4.7*
Cn1c(=O)c2c(nc(NCCCn3ccnc3)n2Cc2cccc3ccccc23)n(C)c1=O	-0.49
CSc1ccc(-c2ncnn2-c2cccc(Cl)c2)cc1	0.28
Cc1ccc(I)c(C(=O)OCC(=O)c2ccc(Br)cc2)c1	1.2
CN1CCc2cc(Cl)c(O)cc2[C@@H](c2ccccc2)C1	0.58
COc1ccc(C2C(C#N)=C(C)NC3=C2C(=O)CC(c2ccc(Cl)cc2)C3)cc1 (configuration not stated)	0.16
CCOC(=O)c1c(NC(=O)C2(S(=O)(=O)c3ccccc3)CC2)sc(C)c1C	1.6
COC(=O)c1cc([N+](=O)[O-])nn1Cc1ccccc1	1.4
Cc1ccc(S(=O)(=O)n2nc(C)cc2N)cc1	-0.94
CCN1C(=O)C2(/C(=C(/O)c3ccc(Cl)cc3)C(=O)C(=O)N2CCN2CCOCC2)c2ccccc21 (configuration not stated)	1.2
CN(C)CCCOC(=O)c1cc2ccccc2o1	0.59
CC1=C(C#N)C(c2cccc(F)c2)C2=C(CCCC2=O)N1 (configuration not stated)	4.7*
COc1ccc(C(=O)Cn2c3ccccc3n3nc(-c4ccco4)nc23)cc1	1.4
O=C(CCSc1nnc2ccccn12)Nc1cccc(-c2nc3ccccc3s2)c1	6.1*
CCN(CC)C(=S)Oc1c(C)cc(C)cc1C	0.56
COc1ccc2c(=O)c(-c3ccc(Cl)cc3)c(C(F)(F)F)oc2c1	-0.51
Cc1c(C(=O)/C=C/N(C)C)sc2ccccc12	-0.86
CC1(C)Cc2c(sc(NC(=O)C(c3ccccc3)c3ccccc3)c2C#N)CO1	4.5*
Nc1ncc(C(=O)Nc2ccc(F)cc2F)c(C(F)(F)F)n1	-2.4
Clc1ccc(-c2nnc3ccc4ccccc4n23)cc1	-2.8
COc1cccc(/C=N/NC(=O)C2CCCN(C(=S)NNC3CC4C=CC3C4)CC2)c1O (configuration not stated)	3.7*
Cc1c(C(=O)O)c2cc(NS(=O)(=O)N(C)C)ccc2n1S(=O)(=O)N(C)C	-1.3
SMILES	Dicer processing
Cc1nn(-c2ccccc2)cc1/C=N/n1c(-c2cccs2)n[nH]c1=S	-0.7
Brc1cc2c(cc1Cn1c(-c3cncs3)nc3ccccc31)OCO2	4.3*
S=c1[nH]nc(Nc2ccccc2Cl)s1	-1.7
C#CC1(NS(=O)(=O)c2ccc(Sc3ccc(Cl)cc3)c([N+](=O)[O-])c2)CCCCC1	0
CCOC(=O)CC(=O)CSc1nc(C)c2cc(OCC)ccc2n1	0.05
Cc1oc2c(F)c(F)c(F)c(F)c2c1C(=O)Oc1cccc(C(F)(F)F)c1	-0.28
CSc1nc(-c2ccccc2)nc(Sc2cccc(C(F)(F)F)c2)c1C#N	26*
COC(=O)Cn1nnc2sc3c(c2c1=O)CCCC3	1
CNc1nccc(C(F)(F)F)c1C(=O)Nc1c(C)cccc1C	-1.2
CCCn1c(NCc2ccccn2)nc2ccccc21	1.7
Cc1ccc(S(=O)(=O)n2ccc3cc(N)ccc32)cc1	5.7*
CCc1c(O)nc(SCCN(CC)CC)[nH]c1=O	0
O=C1CC(c2cccc(Cl)c2)Cc2nc(N3CCN(Cc4ccc5c(c4)OCO5)CC3)ncc21 (configuration not stated)	0.07
CCOc1ccc(S(=O)(=O)N2c3ccc(C)cc3C(C)=CC2(C)C)cc1	3.5*
CC(=O)OCCNc1ccc2noc3c2c1C(=O)c1ccccc1-3	0.48
COCCn1c2c(c(=O)[nH]c1=O)C(c1cccc3ccccc13)C1=C(N2)c2ccccc2C1=O (configuration not stated)	0.43
Cc1c(C)n(C(=O)CSc2nc(O)cc(=O)[nH]2)c2ccccc12	-1.2
CCOc1ccc(C2C3=C(CCCC3=O)Nc3nc(-c4ccc(OC)cc4)nn32)cc1 (configuration not stated)	-0.07
